# Records with an inconclusive call do not appear. Where a call stands in place of a potency, no number is given. Calls of active or inactive are those of the source. Calls follow the shape of the dose curve; as a rule, active = well fitted inhibition curve with a large enough effect; inconclusive = small, poorly fitted or top-dose-only effect; inactive = flat fitted curve, though single readings scatter.
# Target: Calcium and integrin-binding protein 1 (Homo sapiens) (UniProt Q99828)
# Assay: Primary qHTS for Identification of Calcium Integrin Binding Protein 1 (CIB1) Competitor (AID 1508620); also: top concentration of the series differs between compounds
# Conditions: CIB1-GST / FITC-alphaIIb peptide fluorescence polarization; series mostly up to 114 µM
# In short: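 Fluorescence polarization competition: GST-tagged CIB1 (1 uM final) preincubated with compound 15 min at room temperature, then FITC-labelled alphaIIb peptide (100 nM final) added. After 15 min at room temperature, polarization read at Ex 480/Em 540.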
# Sequence of Calcium and integrin-binding protein 1 (Homo sapiens) (Q99828 whole entry, looked up): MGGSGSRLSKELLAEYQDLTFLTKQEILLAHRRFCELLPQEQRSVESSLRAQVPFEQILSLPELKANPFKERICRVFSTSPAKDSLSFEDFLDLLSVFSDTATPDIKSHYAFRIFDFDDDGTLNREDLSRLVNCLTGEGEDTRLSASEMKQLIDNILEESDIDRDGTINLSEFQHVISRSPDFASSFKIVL
row,Structure (SMILES),Potency
1,CCc1ccccc1C(=O)N1CCc2cc(-c3nc(NC(=O)Cc4ccc5c(c4)OCO5)sc3C)ccc21,inactive
2,O=C1C2=C(CN1c1ccccc1)NC(Nc1nc3ccccc3o1)=NC2c1ccccc1Cl (centres undefined),inactive
3,Oc1ccc(Nc2nc(-c3ccncc3)nc3ccccc23)cc1F,inactive
4,Cc1nc2ccccn2c1C(O)(c1ccccc1)c1ccccc1,inactive
5,Cc1cccc(CNc2ccc(S(=O)(=O)Nc3nccs3)cc2)c1O,inactive
6,O=C(Nc1ccc2ccccc2c1)Nc1cccc(-c2ccncc2)n1,inactive
7,FC(F)(F)c1ccc(CSc2nc3ncc(Br)cc3[nH]2)cc1,inactive
8,COc1ccc(C2Nc3ccccc3C(=O)N2Cc2ccco2)cc1COc1c(C)cccc1C (centres undefined),inactive
9,CN(C)C1CCN(Cc2cc(COCc3ccccc3)c3cccnc3c2O)C1 (centres undefined),inactive
10,COc1cccc(NC(=S)N2CCN(c3ccccc3C(F)(F)F)CC2)n1,inactive
11,Cc1cnc(-c2ccccc2C(C)C)nc1NCc1cccnc1,inactive
12,NC(=O)c1ccccc1-c1noc(-c2ccccc2F)n1,inactive
13,O=C(O)c1cccc(-c2noc(-c3cccc(Cl)c3)n2)c1,inactive
14,COc1cccc(C2C(C#N)=C(NC(=O)NCc3ccccc3)Oc3ccc4ccccc4c32)c1 (centres undefined),inactive
15,C[C@@H](O)c1ccc(-c2ccc3ncnc(NCc4cccs4)c3c2)o1,inactive
16,CC(=O)N1c2ccc(S(=O)(=O)Nc3ccc(C)c(C)c3)cc2CC1C (centres undefined),inactive
17,Cc1cc(-c2nnc3n2CCCCC3)c(C)n1-c1cccc(C#N)c1,inactive
18,O=S(=O)(Nc1ccc(C2CCNCC2)cc1)c1ccc(NCc2cccc(Cl)c2O)cc1,inactive
19,N#CN1CCC(NS(=O)(=O)c2ccc(F)cc2)CC1,inactive
20,O=Cc1ccc(-c2ccc3ncnc(NCc4cccs4)c3c2)o1,inactive

row,Structure (SMILES),Potency
1,Cc1cc2c(s1)c1cnn(Cc3cc(Cl)ccc3F)c(=O)c1n2C,inactive
2,Fc1cnc(-c2ccccc2C(F)F)nc1NCc1ccc(-c2ccn[nH]2)cc1,inactive
3,O=C1NC2=C(C(=O)CCC2)C(c2ccccc2Cl)N1 (centres undefined),inactive
4,Cc1csc(CN(C)c2ncnc3ccc(-c4ccc5c(c4)OCO5)cc23)n1,inactive
5,COc1cc(OC)c2c(c1)OC(=O)CC2c1ccc2c(c1)OCO2 (centres undefined),inactive
6,CC(C)c1ccccc1-c1ncc(F)c(NCC2CCN(c3cnccn3)C2)n1 (centres undefined),inactive
7,Cc1cc(NCc2ccc(NC(=O)Cc3ccc(Cl)c(Cl)c3)cc2)no1,inactive
8,O=C(CCCCSc1nnc(-c2cccc3ccccc23)o1)Oc1ccc(F)cc1,inactive
9,N#Cc1c(-c2ccccc2C(F)(F)F)nc2ccccc2c1NCc1ccc(-c2cccnc2)cc1,inactive
10,O=C(O)CCc1cc(F)c(S(=O)(=O)N2CCN(S(=O)(=O)c3ccc4c(c3)OCCO4)CC2)cc1F,inactive
11,COc1ccc2ccccc2c1CN(C)CC(=O)Nc1ccc(N2CCOCC2)cc1,inactive
12,COC(=O)c1ccc(O)c2ncc(NC3CCNCC3)cc12,inactive
13,COC(=O)c1ccccc1S(=O)(=O)Nc1ccc(OC)cc1,inactive
14,CCOc1ccc(C(=O)Oc2ccc(-c3nc4ccccc4[nH]3)cc2)cc1Cl,inactive
15,Cc1cccc(-n2cnc3cc(C(=O)N4CCC(Br)CC4)ccc32)c1,inactive
16,O=C(O)c1ccc2c(c1)C(=O)N([C@H](Cc1ccccc1)C(=O)O)C2=O,inactive
17,CCn1cnc2c(Nc3ccc(CCC(=O)N=C(N)N)cc3)nc(C#N)nc21,inactive
18,C#CCOc1ccc(-c2no[n+]([O-])c2C#N)cc1,inactive
19,FC(F)(F)c1ccccc1-c1nc(NCC23CC4CC(CC(C4)C2)C3)c2ccccc2n1,inactive
